Bioassay records (PubChem BioAssay)
Hits are enriched below; roughly 2.1% of the tested compounds scored in any of these assays.
ABCB6 inh 2: inhibitors of human ABC transporter ABCB6 | Q9NP58 | K562-ABCB6 porphyrin accumulation, flow cytometry, 1 h; stronger effect = lower value | fluorescence ratio to DMSO, % at 10 µM | 360,000 compounds, 0.19% hits | AID 602162;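 active = fluorescence ratio to DMSO below 75%, the collection mean minus 3 SD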;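 also: signal is porphyrin accumulated inside mitochondria; 100% equals median channel fluorescence of DMSO control wells; lower ratio means ABCB6 inhibition with less porphyrin fluorescence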
Target sequence (Q9NP58 whole entry, looked up): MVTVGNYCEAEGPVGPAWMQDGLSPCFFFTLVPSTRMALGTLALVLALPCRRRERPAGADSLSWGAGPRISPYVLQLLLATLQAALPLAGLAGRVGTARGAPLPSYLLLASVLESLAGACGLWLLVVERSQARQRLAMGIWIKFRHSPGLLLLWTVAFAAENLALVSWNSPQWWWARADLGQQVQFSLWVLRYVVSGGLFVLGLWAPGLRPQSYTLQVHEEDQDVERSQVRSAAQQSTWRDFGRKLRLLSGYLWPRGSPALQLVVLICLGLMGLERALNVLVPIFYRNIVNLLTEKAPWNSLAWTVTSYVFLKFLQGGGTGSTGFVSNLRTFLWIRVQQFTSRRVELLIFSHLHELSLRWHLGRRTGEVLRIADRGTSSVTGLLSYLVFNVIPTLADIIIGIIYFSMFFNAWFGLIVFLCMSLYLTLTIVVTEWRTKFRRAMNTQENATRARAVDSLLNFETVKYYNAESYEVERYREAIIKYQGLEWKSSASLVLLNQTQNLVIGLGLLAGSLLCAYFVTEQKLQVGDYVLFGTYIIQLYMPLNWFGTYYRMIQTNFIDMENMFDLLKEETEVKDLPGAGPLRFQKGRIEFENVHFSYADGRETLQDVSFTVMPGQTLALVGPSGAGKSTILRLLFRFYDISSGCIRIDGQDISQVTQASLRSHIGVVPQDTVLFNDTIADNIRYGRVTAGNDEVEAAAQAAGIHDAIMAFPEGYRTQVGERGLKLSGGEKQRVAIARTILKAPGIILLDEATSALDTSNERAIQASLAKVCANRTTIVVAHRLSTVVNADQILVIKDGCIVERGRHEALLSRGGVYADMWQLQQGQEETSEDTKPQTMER
MsrA inhibitor: inhibits bovine methionine sulfoxide reductase A. 360,000 compounds, 0.75% hits. AID 651718. inhibition, % at 15.5 µM. purified bovine MsrA, absorbance read-out;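 also: 0% = vehicle wells with enzyme and 100% = reference inhibitor wells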
bovine MsrA act: activators of bovine methionine sulfoxide reductase A | AID 602163 | activation, % at 10.6 µM | 360,000 compounds, 0.3% hits | purified bovine MsrA, absorbance read-out; in the data active = activation above about 7.5%;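 also: 0% = vehicle and 100% = reference activator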
SMARCA2 activ: SMARCA2 function activation, primary screen; MG213 cells, MMTV-luciferase reporter, dexamethasone, overnight; activation, % at 9.1 µM; 370,000 compounds, 1% hits; AID 652017; in the data active = activation above about 7.8%;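 also: 0% = vehicle wells and 100% = reference activator wells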
MsrA inh confirm: confirmation of bovine MsrA inhibitors. 2,300 compounds, 41% hits. inhibition, % at 15.5 µM. shares compounds with MsrA inhibitor. purified bovine MsrA, absorbance read-out;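 also: coupled to thioredoxin reductase with NADPH and selenocystamine and DMSO as substrate; 0% = vehicle only and 100% = full effect of reference inhibitor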
Numbers without * were called inactive. Rule as the data show it, unless noted: active = inhibition above about 4.5%; inactive = the rest.

Screening O=c1[nH]c(=S)[nH]cc1S(=O)(=O)c1cccc(Cl)c1 returned ABCB6 inh 2 75.0, MsrA inhibitor 5.8*, bovine MsrA act 2.9, SMARCA2 activ -2.4 and MsrA inh confirm 3.3.
Screening CNS(=O)(=O)c1cccc(C(=O)OCC(=O)Nc2ccc(OC)cc2[N+](=O)[O-])c1 returned ABCB6 inh 2 93.0, MsrA inhibitor 6.0*, bovine MsrA act -4.3, SMARCA2 activ -1.9 and MsrA inh confirm 1.3.
`O=c1[nH]c(-[n+]2ccccc2)c(/C=N/N=C(\[O-])c2ccccc2)s1` gave ABCB6 inh 2 96.0, MsrA inhibitor 5.0*, bovine MsrA act -7.2, SMARCA2 activ -3.3 and MsrA inh confirm 5.2*.
Screening CC1(C)CC(c2nc(-c3ccc([N+](=O)[O-])cc3)cs2)CCO1 (centres undefined) returned ABCB6 inh 2 100.0, MsrA inhibitor 4.8*, bovine MsrA act -4.3, SMARCA2 activ -5.9 and MsrA inh confirm 1.9.
Screening Cc1cccc(Cn2cc(COC(=O)NCC(C)C)nn2)c1 returned SMARCA2 activ 2.5.
Screening CCN(C(=O)CN1C(=O)S/C(=C\c2cccc(Cl)c2)C1=O)C1CCS(=O)(=O)C1 (centres undefined) returned ABCB6 inh 2 102.0, MsrA inhibitor 2.2, bovine MsrA act -2.5 and SMARCA2 activ 0.0.
COC(=O)[C@@]1(C(C)C)N=C(c2cc(OC)c(OC)c(OC)c2)[C@]2(O1)C(=O)N(Cc1cn(-c3ccccc3)nn1)c1cccc(Cl)c12 was read as SMARCA2 activ -2.9.
Screening COc1ccc(-c2nnc(SCC(=O)NCc3ccco3)o2)cc1 returned ABCB6 inh 2 99.0, MsrA inhibitor 0.0, bovine MsrA act -4.1 and SMARCA2 activ -1.9.
Screening O=S1(=O)CCSC[C@@H](CNCc2ccco2)N1 returned MsrA inhibitor 2.2 and SMARCA2 activ -4.7.
Screening O=C(N/N=C/c1ccccc1O)c1ccc2c(c1)OCO2 returned ABCB6 inh 2 91.0, MsrA inhibitor 2.1, bovine MsrA act -5.5 and SMARCA2 activ -2.1.
Screening Cc1ccn2c(=O)c(C(=O)O)cnc2c1 returned ABCB6 inh 2 100.0, MsrA inhibitor 4.7*, bovine MsrA act -1.8, SMARCA2 activ -1.2 and MsrA inh confirm 3.7.
COc1cc(/C=N/NC(=O)c2c(C)nnn2-c2nonc2N)ccc1O was read as ABCB6 inh 2 95.0, MsrA inhibitor 5.0*, bovine MsrA act -11.0, SMARCA2 activ 1.0 and MsrA inh confirm 3.6.
Screening CC(C)(C)NC(=O)NC(=O)C[n+]1ccc(Cc2ccc([N+](=O)[O-])cc2)cc1 returned ABCB6 inh 2 97.0, MsrA inhibitor 11.5*, bovine MsrA act 2.7, SMARCA2 activ -3.4 and MsrA inh confirm 0.9.
COc1cc(/C=N\NC(=O)c2c(C)nc3cc(C)ccn23)ccc1O was read as ABCB6 inh 2 105.0, MsrA inhibitor 7.1*, bovine MsrA act -10.7, SMARCA2 activ 1.1 and MsrA inh confirm 6.4*.
`Oc1ccc(-c2cn3ccccc3n2)cc1` gave ABCB6 inh 2 97.0, MsrA inhibitor -0.3, bovine MsrA act -3.2 and SMARCA2 activ 5.6.
Screening COC(=O)COc1ccc2oc(=O)cc(-c3cc4cccc(OC)c4o3)c2c1 returned ABCB6 inh 2 90.0, MsrA inhibitor 7.4*, bovine MsrA act -4.6, SMARCA2 activ -0.9 and MsrA inh confirm 15.4*.
COC(=O)[C@]12CCCCC=C1N(Cc1ccc(OC)cc1)C(=O)[C@@H]2CC(=O)NCc1cccc(C(F)(F)F)c1 was read as SMARCA2 activ 0.6.
Screening O=C(O)c1cc(O)c2c(c1)C(=O)c1cccc(O)c1C2=O returned ABCB6 inh 2 98.0, MsrA inhibitor 4.7*, bovine MsrA act 2.3, SMARCA2 activ -2.7 and MsrA inh confirm 16.9*.
For O=C(Nc1cccc(-c2cnc3ccccc3n2)c1)c1ccccc1 the results were ABCB6 inh 2 99.0, MsrA inhibitor 1.4, bovine MsrA act -11.8 and SMARCA2 activ -1.8.
For CC1(C)CC(=O)C(C=Nc2ccc3[nH]ncc3c2)=C(O)C1 the results were ABCB6 inh 2 94.0, MsrA inhibitor 5.6*, bovine MsrA act -9.5, SMARCA2 activ 1.2 and MsrA inh confirm 4.8*.
`CCn1cc(C(=O)N2CCN(Cc3ccc(C)cc3)CC2)c(=O)c2ccc(C)nc21` gave SMARCA2 activ 2.1.
`CCOc1ccc(-n2c(SCC(=O)Nc3ccc(S(=O)(=O)Nc4cc(C)nc(C)n4)cc3)nnc2-c2cccc(C)c2)cc1` gave SMARCA2 activ 1.7.
`C[C@H]1COc2cc(N3CCSCC3)ccc2S(=O)(=O)N1C` gave SMARCA2 activ -1.8.
`O=C(N/N=C/c1ccc(OC2CSC2)cc1)c1ccccc1` gave ABCB6 inh 2 95.0, MsrA inhibitor 1.7, bovine MsrA act 1.2 and SMARCA2 activ 5.9.
`O=c1oc2ccccc2c2[nH]ccc12` gave ABCB6 inh 2 103.0, MsrA inhibitor 1.1, bovine MsrA act -7.8 and SMARCA2 activ -3.6.
CN(CCOC(=O)c1occ2ccccc12)C1CN(Cc2cn(Cc3ccccc3Cl)nn2)S(=O)(=O)C1 (centres undefined) was read as SMARCA2 activ 2.6.
`O=C(O)CC/C(=N\Nc1ccc(S(=O)(=O)N2CCCC2)cc1[N+](=O)[O-])c1cccs1` gave ABCB6 inh 2 103.0, MsrA inhibitor 4.8*, bovine MsrA act -3.8, SMARCA2 activ -2.4 and MsrA inh confirm 4.5.
For COc1ccc(NC(=O)COC(=O)C2CCCCC2)c([N+](=O)[O-])c1 the results were ABCB6 inh 2 95.0, MsrA inhibitor 11.8*, bovine MsrA act -3.0, SMARCA2 activ -0.1 and MsrA inh confirm 8.1*.
`Cc1cc(C)c2nc(C(F)(F)F)nc(N3CC(C)OC(C)C3)c2c1` (centres undefined) gave ABCB6 inh 2 96.0, MsrA inhibitor 14.3*, bovine MsrA act -2.4, SMARCA2 activ -4.4 and MsrA inh confirm 20.9*.
For COc1ccccc1/C=C\C=N\NC(=O)CCn1nnc2ccccc21 the results were ABCB6 inh 2 104.0, MsrA inhibitor 5.0*, bovine MsrA act -10.8, SMARCA2 activ -1.1 and MsrA inh confirm 3.7.
Screening COc1ccc(C(=O)O[C@@H]2CCC[C@@]3(C(=O)N(Cc4ccccc4)c4ccccc43)[C@H]2NC(=O)CCc2ccccc2)cc1OC returned SMARCA2 activ -7.0.
Screening COc1ccc(/C=C(\NC(=O)c2ccco2)C(=O)Nc2ccc(C(C)=O)cc2)cc1 returned ABCB6 inh 2 99.0, MsrA inhibitor 5.4*, bovine MsrA act -9.2, SMARCA2 activ -2.8 and MsrA inh confirm 6.2*.
Screening CCN(CC)c1ccc(/C=N/NC(=O)CNC(=O)/C=C/c2ccco2)cc1 returned ABCB6 inh 2 94.0, MsrA inhibitor 6.3*, bovine MsrA act -11.5, SMARCA2 activ -1.2 and MsrA inh confirm 8.0*.
`N#Cc1ccc(Cn2ccc3ccc(-c4ccc5ccn(C(=O)C6CC6)c5c4)cc32)cc1` gave SMARCA2 activ -2.2.
